# Results: PubChem BioAssay AID2501 (Southern Research Specialized Biocontainment Screening …, 2010)
# In all, about 2,200 compounds went through this assay and about 1,200 (55%) were called active. The set was probably picked from earlier hits. The list shows a part of the results. Values without a mark were called inactive. No cut-off is given here; in the data, nearly all actives have IC50 up to about 92 µM.
# Experiment: counter assay for TAg ATPase ADP read-out – biochemical, ADP-Hunter, fluorescence, counter-screen (AID 2501);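 note: purified T antigen ATPase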;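 for inhibition: 0% = enzyme with vehicle and 100% = reference inhibitor wells; higher means more inhibition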
# Conditions: series mostly up to 100 µM; inhibition: at the top concentration
Compound,inhibition,IC50
CN(C)c1nn(C(=O)Nc2ccc(Cl)cc2Cl)cc1-c1ccccc1,–,14.8 µM (active)
O=C(O)Cc1c[nH]c2cccc(O)c12,–,34.4 µM (active)
Cc1cc2c(n1-c1ccc(C(=O)O)cc1)CCCCC2,13.9%,–
O=c1cc(CN2CCN(Cc3ccc(F)cc3)C(CCO)C2)[nH]c2ccccc12 (stereo not given),5.78%,–
CN1c2ccc(C=O)c3c(C=O)ccc(c23)N(C)C1(C)C,–,17.5 µM (active)
CCN(CC)S(=O)(=O)c1ccc(N2CCCCC2)c(NC(=O)/C=C/c2cc(OC)c(OC)c(OC)c2)c1,10.5%,–
Cc1cc(-c2ccc(N=Nc3c(S(=O)(=O)O)cc4cc(S(=O)(=O)O)cc(N)c4c3O)c(C)c2)ccc1N=Nc1c(S(=O)(=O)O)cc2cc(S(=O)(=O)O)cc(N)c2c1O,–,11.5 µM (active)
CCSC1(SCC)N=C(N)C2(C#N)C(c3ccc(OC)c(OC)c3OC)C12C#N (stereo not given),–,96.4 µM (active)
COc1cc(/C=N/N=C2/C(=O)Nc3ccccc32)cc(OC)c1O,–,5.67 µM (active)
O=c1cc(-c2ccccc2Cl)oc2cc(O)cc(O)c12,-10.2%,–
O=C(Nc1ccc(Cl)c(Cl)c1)Oc1ccc(NC(=O)c2ccco2)cc1,–,23.2 µM (active)
CCSS(=O)(=O)c1cccc2cccnc12,-2.66%,–
O=c1c2ccccc2nc(COc2ccccc2)n1/N=C/c1ccc(O)c(O)c1,–,12.1 µM (active)
COc1cc(-c2nnc(SCc3cc(=O)oc4cc(O)c(O)cc34)o2)cc(OC)c1OC,–,11.6 µM (active)
CS(=O)(=O)c1ccc(N)c(SSc2cc(S(C)(=O)=O)ccc2N)c1,23.8%,–
CCC(C)N(C(=O)COC(=O)/C=C/c1ccc(O)c(OC)c1)C1CCS(=O)(=O)C1 (stereo not given),–,19 µM (active)
O=C1CC(c2ccco2)CC(O)=C1C=Nc1cc(Cl)cc(Cl)c1 (stereo not given),-12.2%,–
COc1cc(/C=C2\C(=O)NN(c3ccccc3)C2=O)cc([N+](=O)[O-])c1O,–,59.3 µM (active)
Cc1nc2cc(NCc3nc4ccccc4n3Cc3ccccc3)ccc2n1C,26.8%,–
NC1=NC(=O)/C(=C\c2ccco2)S1,-29.7%,–
CCOc1cc(/C=N/NC(=O)CCc2n[nH]c(=O)[nH]c2=O)ccc1O,–,9.46 µM (active)
CCOc1cccc(=O)c2c(C)n(-c3ccc(C(=O)O)cc3)c(C)c12,-5.55%,–
Cc1cc(C)cc(-n2nnc(C(=O)NCc3ccccc3)c2N)c1,-17.4%,–
COc1cc(/C=C2\C(C)=C(C#N)c3nc(N)c(C#N)c(C)c32)ccc1OCC(=O)O,25.9%,–
CC(C)CC1=NN2C(=N)/C(=C\c3coc4ccccc4c3=O)C(=O)N=C2S1,16.1% [at 50 µM],–

Compound,inhibition,IC50
COC(=O)CC1SC(=O)NC1=Nc1ccc(O)cc1 (stereo not given),–,4.34 µM (active)
Cc1ccc(/C=N/n2c(-c3ccco3)n[nH]c2=S)cc1,–,16.5 µM (active)
Oc1cc2c(cc1O)C1c3ccc(O)c(O)c3OCC1(O)C2 (stereo not given),-253%,–
Nc1nc(-c2ccco2)cs1,–,10.8 µM (active)
COc1ccc(-n2c(=S)[nH]c3cc(C(=O)NCc4ccco4)ccc3c2=O)c(OC)c1,19.3%,–
C[N+]1(CCCCSc2ccc(O)cc2)CCCCC1,–,4.59 µM (active)
Brc1ccc(-c2n(-c3ccccn3)c3ccccc3[n+]2-c2ccccn2)cc1,1.83%,–
CC(C)c1ccc(C2CC(=O)N3CN(C)CSC3=C2C#N)cc1 (stereo not given),13.5%,–
COc1cc(C2NC(=S)NC(C)=C2C(=O)Nc2cc(C)cc(C)c2)ccc1O (stereo not given),23.4% [at 50 µM],–
O=C1NC(=Nc2ccc(O)cc2)S/C1=C/c1ccco1,–,5.16 µM (active)
CNc1nc(-c2ccccc2)[n+](-c2ccc(C)cc2)s1,–,18.6 µM (active)
CC1CCN(CC(C)OC(=O)c2ccc3c(c2)OCCO3)CC1 (stereo not given),-4.34%,–
O=C(/C=C/c1ccco1)NCC1OCCc2ccccc21 (stereo not given),-30.4%,–
O=C(CSC1=NS(=O)(=O)c2ccccc21)Nc1ccccc1,15.9%,–
Oc1ccc(/C=N/Nc2nccnc2Cl)cc1,–,3.29 µM (active)
COc1cc(/C=N/NC(=O)c2cccc(S(=O)(=O)N3CCCC3)c2)ccc1O,–,4.27 µM (active)
O=C(C1=C[C@@H](c2ccc(Br)cc2)C[C@@H](OCCCCO)O1)N1CCOCC1,10.4%,–
Cc1nnc(C)c2c(C)n(-c3ccc4ncccc4c3)c(C)c12,-11.1%,–
NNC(=O)C(=O)Nc1ccc(O)cc1,–,5.13 µM (active)
N=C1/C(=C\c2ccc(SCc3ccco3)o2)C(=O)N=C2SC=NN12,-16%,–
COc1cccc(CC2(CO)CCCN(Cc3sc(N4CCCC4)nc3Cl)C2)c1 (stereo not given),-4.63%,–
COCc1cc(CN2CCN(CCc3ccccc3)C(CCO)C2)ccc1OC (stereo not given),-22.7%,–
C=C(C)C(=O)O[C@H]1C/C(C)=C\C(=O)/C=C(\C)[C@H](O)[C@@H]2OC(=O)C(=C)[C@@H]21,-21.3%,–
Cc1cc(NC(=O)c2noc3c2CCCCC3)no1,-7.35%,–
O=C1NC(=O)C(c2ccccc2[N+](=O)[O-])=C1Nc1ccc(O)c(Cl)c1,–,11.8 µM (active)

Compound,inhibition,IC50
C=CCOC(=O)C1=C(C)N=c2s/c(=C3\C(=O)N(CC(=O)O)c4ccccc43)c(=O)n2C1c1ccc(OC)cc1 (stereo not given),16.1%,–
CCN(CC)c1ccc(NC(=O)c2cccc(F)c2)c(C)c1,–,9.01 µM (active)
N#CC1=C(N)n2c(s/c(=C\c3ccco3)c2=O)=C(C#N)C1c1ccco1 (stereo not given),5.17%,–
COc1ccc(NC(=O)c2sc(=S)[nH]c2N)cc1,–,8.22 µM (active)
O=C(CCOc1ccccc1)N1CCN(c2ccc(O)cc2)CC1,–,3.56 µM (active)
CSc1nc(O)c(C(c2ccc(OC(C)C)cc2)c2c(O)nc(SC)[nH]c2=O)c(=O)[nH]1,-0.04%,–
C=Cc1ccc2c(c1)OCCOCCOCCOCCOCCO2,10.9%,–
CCOc1cc(N2CCOCC2)c(OCC)cc1NS(=O)(=O)c1ccc(Cl)s1,–,6.56 µM (active)
NS(=O)(=O)c1cc(C(=O)NC2CCSc3ccccc32)ccc1Cl (stereo not given),10.5%,–
O=C1OCC/C1=C\c1ccc(O)cc1,–,7.82 µM (active)
CCc1cc(N2CCOCC2)cc2c1[nH]c1ccccc12,–,6.15 µM (active)
COc1cc(/C=N/NC(=O)CCn2nc(C)cc2C)ccc1O,–,6.73 µM (active)
O=c1cc(CN2CCN(Cc3ccccc3)CC2)c2ccc(O)c(O)c2o1,–,10.9 µM (active)
N#Cc1c(N2CCCCC2)nc(N)c2c(N)nc(SCC(=O)O)cc12,-21.9%,–
CC(=O)Nc1nnc(SCc2cccc(F)c2)s1,-9.37%,–
CCCN1C(=O)/C(=C/c2ccc(OCc3ccc(C(=O)O)cc3)c(OC)c2)NC1=S,19.4%,–
CCc1nc(SCC(=O)Nc2ccc(N(C)C)cc2)n[nH]1,–,6.73 µM (active)
CC(C)n1c(=S)[nH]c2c1c(=O)[nH]c(=O)n2C,–,92 µM (active)
O=C(N/N=C/c1ccc(O)c(O)c1)N/N=C/c1ccc(O)c(O)c1,–,1.85 µM (active)
Cc1cccc(OCC(=O)NC(=S)NNC(=O)c2ccncc2)c1,23.7%,–
CN(C)c1ccc(NC(=O)CN2C(=O)CC(c3ccccc3)=Nc3ccccc32)cc1,–,5.09 µM (active)
Nc1nc(-c2cccs2)c(NC(=O)c2ccccc2)s1,–,10.4 µM (active)
CN(C)c1oc(-c2ccccc2[N+](=O)[O-])nc1C#N,-16.3%,–
COc1ccc(OC)c(C2C(C(=O)c3ccc(C)o3)=C(O)C(=O)N2CCN2CCOCC2)c1 (stereo not given),-6.16%,–
O=C1NN(c2ccccc2)C(=O)/C1=C/c1ccc(-c2ccc(Cl)c(C(=O)O)c2)o1,–,13.7 µM (active)

Compound,inhibition,IC50
CCCCC1(C)OC(=O)C(=Cc2ccc(-c3ccc(Cl)c(C(=O)O)c3)o2)C(=O)O1 (stereo not given),18.5% [at 50 µM],–
CS(=O)(=O)c1ccc2c(c1)SC1=NC(=O)/C(=C/c3ccco3)C(=N)N12,2.61%,–
N#C/C(=C\c1coc2ccc(O)cc2c1=O)C(=O)Nc1nc2ccccc2s1,–,80.4 µM (active)
COC(=O)c1ccc(-c2ccc(/C=N/N3C(=O)C4C5C=CC(C6CC56)C4C3=O)o2)cc1 (stereo not given),-39.7%,–
COc1ccc(CNS(=O)(=O)c2ccc(F)c(C(=O)Nc3ccc(OC)cc3)c2)cc1,4.99%,–
CC(=O)c1ccc2c(c1)C1C=CCC1C(C(=O)O)N2 (stereo not given),-19.7%,–
CSc1cccc(NC(=O)CN2C(=O)c3ccccc3S2(=O)=O)c1,14%,–
O=C(Nc1nc(-c2ccco2)c(-c2ccco2)s1)c1cnccn1,21.5%,–
O=[N+]([O-])c1cc(Cc2ccccc2)cc(C=Nc2ccc(N3CCOCC3)cc2)c1O,–,3.16 µM (active)
Cc1c(NC(=O)C(C)OC(=O)/C=C/c2ccco2)c(=O)n(-c2ccccc2)n1C (stereo not given),12.1%,–
N#Cc1c(-c2ccccc2)nc(SCC(=O)N2c3ccccc3Sc3ccccc32)[nH]c1=O,-1.42%,–
CCOC(=O)CNc1c(-c2ccc(O)cc2)nc2ccc(Cl)cn12,–,2.95 µM (active)
Cc1cc(C)nc(SCc2cc(=O)c(OC(=O)c3ccc(S(=O)(=O)N4CCCC4)cc3)co2)n1,7.74%,–
COc1cc(N2C(=O)C=CC2=O)c(OC)cc1Cl,-17.9%,–
Cc1ccc(S(=O)(=O)Nc2nc(C)cc(N/N=C/c3ccc(O)cc3)n2)cc1,–,8.77 µM (active)
COc1ccc(NC(=S)N/N=C/c2ccc(F)c(F)c2)cc1,–,23.4 µM (active)
CN(C)C=NC1=NN(c2cccc(C(F)(F)F)c2)CC1,–,5.93 µM (active)
O=C(O)CN1C(=O)/C(=C\C(Br)=C\c2ccccc2)SC1=S,25.4%,–
Cc1[nH][nH]c(=O)c1C(c1ccc(-c2cccc(Cl)c2)o1)c1c(C)[nH][nH]c1=O,-31.4%,–
O=C(N/N=C/c1ccc(O)c(O)c1)C1CC1,–,4.15 µM (active)
Oc1ccc(-c2csc(Nc3ccccn3)n2)cc1O,–,11.2 µM (active)
NC(=S)N=Nc1ccc(NN=C(N)N)cc1,–,6.85 µM (active)
O=C1CSC(=Nc2ccc(O)cc2)N1c1ccc(O)cc1,–,3.6 µM (active)
C=CCSC1=NC(=O)/C(=C/c2cccs2)S1,-34%,–
Cc1ccccc1NS(=O)(=O)c1cc(C(=O)NCCC2=CCCCC2)ccc1C,-5.52%,–
